In the library only some 12% were active in any assay of this set; here they are far more common.
Sfp inh = inhibitors of Bacillus subtilis Sfp phosphopantetheinyl transferase; actives 3.5% (n = 310,000); AID 1490; Potency, µM, most hits filed as inhibitors; Biochemical Sfp PPTase activity, qHTS;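 note: the enzyme is Sfp with the accession as filed and its product quenches rhodamine fluorescence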
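Fluorescence-quenching assay with 15 nM Sfp, 5 uM rhodamine-CoA and 12.5 uM BHQ-2-labelled ybbR peptide in pH 7.6 Hepes/MgCl2 buffer. Enzyme was pre-incubated with compound for 15 min at room temperature. Rate was taken from the 30-min fluorescence change (525/598 nm).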
G9a block = inhibitors of human histone lysine methyltransferase G9a; Q96KQ7; actives 8.8% (n = 350,000); Potency, µM (titrated, usually from 102 µM), actives largely listed as inhibitors; G9a H3K9 monomethylation, AlphaScreen, 2 h; note: nearly all actives have a fitted effect of over 75% in size
Target sequence (Q96KQ7 913-1193 limits assumed): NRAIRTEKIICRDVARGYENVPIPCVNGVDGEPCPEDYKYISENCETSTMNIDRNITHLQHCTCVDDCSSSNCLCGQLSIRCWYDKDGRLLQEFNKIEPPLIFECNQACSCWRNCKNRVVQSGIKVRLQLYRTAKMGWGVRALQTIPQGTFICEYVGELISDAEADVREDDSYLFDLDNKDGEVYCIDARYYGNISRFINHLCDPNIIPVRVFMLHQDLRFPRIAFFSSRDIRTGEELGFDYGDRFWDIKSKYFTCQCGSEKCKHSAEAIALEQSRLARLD
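Compounds were preincubated with 20 nM G9a for 15 min, after which biotinylated H3K9 peptide (500 nM) and SAM (20 uM) started a 2 h room-temperature reaction. Monomethylated product was quantified by antibody-based AlphaScreen chemiluminescence.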
HP1b chromo inh = blocks HP1-beta chromodomain binding to methylated histone tails. AID 540317. actives 0.56% (n = 390,000). AlphaScreen HP1-beta / biotin-H3K9me3 peptide binding. P83916. Potency, µM (doses to about 114 µM), actives largely listed as inhibitors; note: nearly all actives have a fitted effect of over 70% in size
Target sequence (P83916 whole entry, looked up): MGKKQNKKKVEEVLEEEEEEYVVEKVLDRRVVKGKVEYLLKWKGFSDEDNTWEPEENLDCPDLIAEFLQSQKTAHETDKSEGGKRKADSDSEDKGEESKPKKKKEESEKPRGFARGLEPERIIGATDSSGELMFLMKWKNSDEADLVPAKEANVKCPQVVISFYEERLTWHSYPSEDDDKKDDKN
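AlphaScreen: HP1-beta (50 nM) preformed 30 min with biotin-H3(1-18)K9me3 peptide (50 nM) in PBS pH 7.4, 0.01% Tween-20. Compound added for 30 min at RT, then streptavidin donor/nickel chelate acceptor beads (10 ug/mL) for 30 min.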
JMJD2A Tudor = JMJD2A Tudor domain (human) inhibition | AlphaScreen JMJD2A-Tudor / H3K4me3 peptide binding | Potency, µM (series often up to 114 µM), hits mostly inhibitors | AID 504339 | actives 4.4% (n = 390,000) | O75164; note: nearly all actives have a fitted effect of over 50% in size
BAZ2B inh = blocks human BAZ2B; Q9UIF8; AlphaScreen BAZ2B-H3K14Ac peptide displacement; Potency, µM (titrated, usually from 114 µM), hits mostly inhibitors; actives 4.4% (n = 360,000); AID 504333; note: nearly all actives have a fitted effect of over 60% in size
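AlphaScreen displacement of biotin-H3(5-23)K14Ac peptide (50 nM final) from BAZ2B (50 nM final) in PBS pH 7.4, 0.01% Tween-20; complex preformed 30 min RT, then compounds (top 110 uM) 30 min RT, beads 20 min dark.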
Each line names hits and unclear results; the compound was inactive in the other large screens. Calls come from the whole dose curve; as a rule, active = well fitted curve in the direction sought with a large enough effect; inconclusive = small, poorly fitted or top-dose-only effect, or another doubt; inactive = no such curve, though single readings can be large; an effect the other way counts as inactive or inconclusive.

CCN(Cc1ccccc1)Cc1ccc(OCc2ccccc2)cc1	JMJD2A Tudor 28.2µM, BAZ2B inh inconclusive (no result: G9a block)
O=C(NNc1nc(-c2ccc(F)cc2)cs1)c1ccccc1	Sfp inh 50.1µM, G9a block 22.4µM, HP1b chromo inh inconclusive
COc1ccc(-c2nnc(NC(=O)c3ccc(S(=O)(=O)N4COCC4(C)C)cc3)o2)cc1	BAZ2B inh 56µM
O=C(Nc1ccccc1)OCCCc1ccccc1	none
COc1ccc(C2=NOC3(CC(=O)N(c4ccc(F)cc4)C3=O)C2)c(OC)c1 (centres undefined)	G9a block 50.1µM
CCN(CC)CCN1C(=O)C2C(C(=O)Nc3ccc(C(C)C)cc3)C3C=CC2(O3)C1C(=O)NC1CCCCC1 (centres undefined)	G9a block inconclusive
COc1cc(C(C)=O)ccc1OCC(O)Cn1nc(C)c(C(C)=O)c1C (centres undefined)	none (no result: G9a block)
CCN1CCN(c2ccc(S(=O)(=O)N3CCCCC3)cc2NC(=O)c2ccc(C)c(C)c2)CC1	JMJD2A Tudor inconclusive (no result: Sfp inh, G9a block, BAZ2B inh)
O=C(Oc1ccc(Br)cc1)C1CCN(C2=NS(=O)(=O)c3ccccc32)CC1	G9a block inconclusive (no result: Sfp inh)
Nc1ccc2nc(SCc3ccccc3F)sc2c1	G9a block 22µM, HP1b chromo inh inconclusive, JMJD2A Tudor 25µM, BAZ2B inh inconclusive
Cc1ccc(OC(C)C(=O)Nc2ccc3c(c2)n(C)c(=O)n3C)c(C)c1 (centres undefined)	BAZ2B inh 56.2µM
COC(=O)c1ccc(NS(=O)(=O)c2ccc(OC)cc2)cc1	none
CN(CC(=O)Nc1ccc(F)cc1)C(=O)c1cc(-c2ccco2)nc2ccccc12	JMJD2A Tudor inconclusive, BAZ2B inh 39.8µM (no result: Sfp inh)
Cc1ccc(CN(C)C(=O)c2ccccc2Oc2ccccc2)o1	Sfp inh 14µM, G9a block inconclusive, JMJD2A Tudor inconclusive
Cc1ccc(OCCCNCCO)c(Br)c1	none
Cc1ccc(-n2c(Cc3ccccc3)n[nH]c2=S)cc1	G9a block 2.2µM, JMJD2A Tudor 7.1µM
CCCC(=O)Nc1ccc(C(=O)NCc2ccccc2Cl)cc1	none
O=C1C(Cc2ccccc2)Nc2ncnc(N3CCN(c4ccccc4)CC3)c2N1Cc1ccccc1 (centres undefined)	G9a block inconclusive, JMJD2A Tudor 63µM, BAZ2B inh inconclusive (no result: Sfp inh)
CCOC(=O)c1cnn(-c2nc(-c3cccc(F)c3)cs2)c1C(F)(F)F	none
Cc1ccc(CNC(=O)CCC(=O)N2CC(C)Oc3ccc(Cl)cc32)cc1 (centres undefined)	none
Cc1cc(C)cc(N2C(=O)CC(Sc3ccccc3C(=O)O)C2=O)c1 (centres undefined)	Sfp inh 56.2µM, G9a block inconclusive, JMJD2A Tudor inconclusive
O=C(C1CC1)N1CCc2cc(Br)cc(S(=O)(=O)NCCCN3CCCC3)c21	G9a block 50µM, JMJD2A Tudor inconclusive
CCOC(=O)c1c(-c2ccccc2)csc1NC(=O)CCN1CCOCC1	Sfp inh 50µM, G9a block inconclusive, HP1b chromo inh inconclusive, JMJD2A Tudor 2µM, BAZ2B inh 50µM
COc1ccc(/C=C2\Sc3ccc(C(=O)NCc4cccnc4)cc3N(C)C2=O)cc1OC	G9a block inconclusive, JMJD2A Tudor inconclusive, BAZ2B inh inconclusive
CC(C)S(=O)(=O)c1csc(C(=O)Nc2ccc(F)cc2)c1N	G9a block inconclusive
Cc1cc(N=Nc2ccccc2)cc(C)c1NC(=O)C(F)(F)F	JMJD2A Tudor inconclusive (no result: Sfp inh, G9a block, BAZ2B inh)
Cc1ccccc1Oc1ccc2c(c1)[C@@H]1C[C@H](N(C)C(=O)Nc3cc(Cl)cc(Cl)c3)[C@H]([C@H](C)O)C(=O)N1CC2	JMJD2A Tudor inconclusive (no result: Sfp inh, G9a block, BAZ2B inh)
Cc1ccc(CN2C(=O)C(O)(c3c[nH]c4ccccc34)c3cc(Cl)ccc32)cc1 (centres undefined)	JMJD2A Tudor inconclusive (no result: Sfp inh)
Brc1ccc(Nc2nc(-c3cccnc3)cs2)cc1	Sfp inh 44.7µM, G9a block 31.6µM
O=C(CSc1nnc(-c2cccnc2)o1)c1cc2ccccc2oc1=O	Sfp inh inconclusive, G9a block inconclusive
O=C(NCCc1ccc2c(c1)OCCO2)c1cc(S(=O)(=O)N2CCCC2)ccc1Cl	G9a block 40µM (no result: Sfp inh)
O=S(=O)(c1ccc(F)cc1)c1nc(-c2ccc(F)cc2)oc1NCCN1CCOCC1	G9a block 50.1µM
O=C1NCCN(CC2CCN(CCc3ccc(Cl)c(Cl)c3)CC2)C1=O	JMJD2A Tudor 79µM (no result: Sfp inh, G9a block, BAZ2B inh)
COC(=O)CN1C(=O)C(C)(C)Oc2ccc(C(=O)NC3CC3)cc21	none
Cc1cc(=O)n(CCCO)c(O)c1C#N	G9a block 44.7µM
COc1ccc(C(=O)Nc2cc(C(F)(F)F)ccc2-n2cncn2)cc1	none
COc1ccc(OC)c(NC(=O)N2CC3CCCN3c3ccccc32)c1 (centres undefined)	G9a block 18µM, HP1b chromo inh inconclusive, JMJD2A Tudor 40µM, BAZ2B inh 20µM (no result: Sfp inh)
COc1ccc(C2C(C(=O)c3ccc(C)o3)=C(O)C(=O)N2c2cc(C)on2)cc1OC (centres undefined)	G9a block inconclusive, JMJD2A Tudor inconclusive
COC(=O)c1sc(-c2ccc(Cl)cc2)cc1NC(=O)/C=C/C(=O)O	Sfp inh inconclusive
O=C(Nc1cccc(Cl)c1)c1nc[nH]c1C(=O)NCCCCNC(=O)c1[nH]cnc1C(=O)Nc1cccc(Cl)c1	none (no result: Sfp inh, G9a block, BAZ2B inh)
Cc1oc(-c2ccc(Cl)cc2)nc1CN1CCCC(C(=O)N2CCOCC2)C1 (centres undefined)	G9a block inconclusive
CCn1c2ccccc2c2cc(NC(=O)c3cc(OC)cc(OC)c3)ccc21	none
Cc1cc(NS(=O)(=O)c2ccc(NC(=O)c3cc(-c4cccnc4)nc4ccc(Cl)cc34)cc2)no1	none (no result: G9a block)
CC(C(=O)Nc1ccc(S(N)(=O)=O)cc1)N1CCc2ccccc21 (centres undefined)	G9a block 79µM
CC(=O)c1ccc(OCCCC(=O)Nc2cccc(S(=O)(=O)N3CCOCC3)c2)cc1	none (no result: Sfp inh, G9a block, BAZ2B inh)
Nc1ccc(N(CCO)CCO)cc1	Sfp inh 13µM, G9a block 11µM, HP1b chromo inh inconclusive, JMJD2A Tudor 8.9µM, BAZ2B inh 50µM
Cc1cc(C)c(S(=O)(=O)Nc2nnc(C3CCCCC3)s2)c(C)c1	G9a block 70.8µM
COC(=O)[C@]1(C)N[C@H](CN(C)S(=O)(=O)c2ccc(C)cc2)[C@@H]2C(=O)N(C)C(=O)[C@@H]21	JMJD2A Tudor 79µM (no result: Sfp inh, G9a block, BAZ2B inh)
O=C(CN1CCN(c2cnn(-c3ccccc3)c(=O)c2Cl)CC1)NC1CCS(=O)(=O)C1 (centres undefined)	G9a block 44.7µM (no result: Sfp inh)
CC(C)n1cc(/C=N/Nc2ccc(Cl)c(C(=O)O)c2)c2ccccc21	G9a block 10µM, BAZ2B inh 45µM (no result: HP1b chromo inh, JMJD2A Tudor)
O=C(CCCc1c[nH]c2ccccc12)NCCc1c[nH]c2ccccc12	G9a block 45µM, HP1b chromo inh inconclusive, JMJD2A Tudor inconclusive, BAZ2B inh inconclusive
COc1cccc(/C=C2\N=C(c3c(-c4ccccc4)noc3C)OC2=O)c1OC	none
Cc1nnc(NC(=O)C2C3C=CC(O3)C2C(=O)O)s1 (centres undefined)	G9a block inconclusive, BAZ2B inh inconclusive (no result: HP1b chromo inh, JMJD2A Tudor)
O=C1CCc2cc(S(=O)(=O)N3CCC(C(=O)NCCC4=CCCCC4)CC3)ccc2N1	JMJD2A Tudor inconclusive, BAZ2B inh inconclusive
CCN(C(=O)COC(=O)c1ccc(Cl)nc1)C1CCS(=O)(=O)C1 (centres undefined)	none
NC(=O)[C@@H]1CCCNc2c(I)cc([N+](=O)[O-])cc2C(=O)N[C@@H](CCCN=C(N)N)C(=O)N[C@@H](CCCN=C(N)N)C(=O)N1	G9a block 14.1µM (no result: HP1b chromo inh, JMJD2A Tudor)
C=CCc1cc(/C=C/c2nc(O)c([N+](=O)[O-])c(=O)[nH]2)cc(OC)c1O	G9a block 50.1µM, BAZ2B inh inconclusive
COC(=O)CSc1ccnc2cc(Cl)ccc12	none
CCCS(=O)(=O)N1CCN(C(=O)COc2ccccc2)CC1	none

Bioassay records (PubChem)
